The panel holds about 83,000 compounds, 20% with a hit somewhere; the sample as a whole holds those more often.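 For each line, cells grew in 96-well plates with the test compound present at a single concentration for 48 hours.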 Unmarked numbers belong to inactive results. The source made the active and inactive calls. The calls were made as follows: active = growth percent below 10; inactive = the rest.

Experiment in all cases: NCI-60 one-dose screen, 48 h (100 = growth as untreated, 0 = no growth, -100 = all killed)
One test relates to T-47D breast. As to conditions: 10 µM unless noted.
A further test concerns BT-549 breast. As to conditions: 10 µM unless noted.
The subject of another test is MDA-MB-435 melanoma. As to conditions: 10 µM unless noted.
The test system of the next test is SW-620 colon. The conditions noted are these: 10 µM unless noted.
The test system of another test is MCF7 breast. The conditions noted are these: 10 µM unless noted.
Another test relates to HCT-116 colon. As to conditions: 10 µM unless noted.
The subject of another test is HCC-2998 colon. As to conditions: 10 µM.
The test system of the next test is KM12 colon. The conditions noted are these: 10 µM unless noted.

For `Cn1cc(-c2cnn3c(N)c(Br)c([C@@H]4CCCNC4)nc23)cn1`, the growth in the test on T-47D breast is 59.8%; with BT-549 breast it was 52.1%; in the test with MDA-MB-435 melanoma, 39.1%; with SW-620 colon, 63.8%; in the test with MCF7 breast it was 31.5%; in the test with HCT-116 colon, 35.8%. For the same molecule, the growth with HCC-2998 colon was 53.7%; in the test on KM12 colon it was 18.4%.
`COc1ccc(-c2ccc3ncc4c(c3c2)n(-c2ccc(N3CCNCC3)c(C(F)(F)F)c2)c(=O)n4C)cn1`: the growth with T-47D breast was -66.9% (active); in the test on BT-549 breast, -63.6% (active); in the test on MDA-MB-435 melanoma it was -88.3% (active); in the test with SW-620 colon, -78.4% (active); with MCF7 breast, -63% (active); in the test on HCT-116 colon it was -69.8% (active). Besides, the growth with HCC-2998 colon was -93.2% (active); in the test on KM12 colon, -95.8% (active).
In the case of `C=C1[C@@H](O)C[C@H]2C(C)(C)C[C@H](Cl)C[C@]2(C)[C@H]1C[C@H](O)[C@H]1CC(=O)NC1=O`, the growth in the test with T-47D breast is -20.3% (active); in the test on BT-549 breast, -24.1% (active); with MDA-MB-435 melanoma it was -44.6% (active); with SW-620 colon it was -1.83% (active); in the test with MCF7 breast, -18.8% (active); in the test on HCT-116 colon, -28.8% (active). Further, the growth in the test on HCC-2998 colon is -44.9% (active); in the test on KM12 colon, -18% (active).
Take `O=C(Nc1nc2cccc(-c3ccc(CN4CCS(=O)(=O)CC4)cc3)n2n1)C1CC1`: the growth in the test with T-47D breast was 80.4%; in the test on BT-549 breast, 53.6%; in the test on MDA-MB-435 melanoma, 91.3%; in the test on SW-620 colon, 30.1%; with MCF7 breast, 16.7%; with HCT-116 colon, 44.3%. Also, the growth is 79.2% in the test on HCC-2998 colon and 31.7% with KM12 colon.
Consider `Cc1cnc(Nc2ccc(OCCN3CCCC3)cc2)nc1Nc1cccc(S(=O)(=O)NC(C)(C)C)c1`, for which the growth in the test with T-47D breast was 12.5%; with BT-549 breast, -0.344% (active); with MDA-MB-435 melanoma, 13.5%; with SW-620 colon, -21.3% (active); in the test with MCF7 breast, 0.924% (active); in the test on HCT-116 colon, 1.03% (active). Also, the growth in the test with HCC-2998 colon was -25.9% (active); in the test with KM12 colon, 5.75% (active).
For the molecule `COc1ccc2c(CCCCC(c3ccccc3)c3ccccc3)c3[n+](cc2c1OC)CCc1cc2c(cc1-3)OCO2`, the growth is -49.3% (active) with T-47D breast; -74.2% (active) in the test with BT-549 breast; -91.8% (active) in the test on MDA-MB-435 melanoma; -76.9% (active) in the test on SW-620 colon; -40.6% (active) with MCF7 breast; -52.8% (active) in the test on HCT-116 colon. For the same molecule, the growth in the test with HCC-2998 colon was -95.7% (active); in the test with KM12 colon it was -71.5% (active).
On to `CNC(=O)c1ccc(Nc2ncc(C(F)(F)F)c(NCc3nccnc3N(C)S(C)(=O)=O)n2)cc1`, for which the growth in the test on T-47D breast is -12.4% (active); with BT-549 breast, -5.77% (active); with MDA-MB-435 melanoma it was 8.89% (active); in the test on SW-620 colon, -4.11% (active); with MCF7 breast, 2.04% (active); in the test with HCT-116 colon, 1.19% (active). The growth in the test with HCC-2998 colon was 8.5% (active); in the test with KM12 colon, 1.91% (active).
On to `C=CCC(=O)N[C@H](/C=C/C(=O)O)Cc1ccc(-c2cc(Cl)cc(Cl)c2)cc1`, for which the growth with T-47D breast is 81%; with BT-549 breast it was 92%; in the test on MDA-MB-435 melanoma, 103%; in the test on SW-620 colon, 104%; with MCF7 breast it was 92.7%; with HCT-116 colon it was 82.5%. For the same molecule, the growth was 101% in the test with HCC-2998 colon and 98.5% with KM12 colon.
As to `Cn1cc(-c2[nH]c3cc(NC(=O)[C@H](N)C4CCCCC4)cc4c3c2C=NNC4=O)cn1`, the growth is -9.81% (active) with T-47D breast; -73.7% (active) with BT-549 breast; -33.9% (active) in the test with MDA-MB-435 melanoma; -31.8% (active) in the test with SW-620 colon; -12.1% (active) in the test on MCF7 breast; -76% (active) in the test on HCT-116 colon. For the same molecule, the growth in the test on HCC-2998 colon was 32.6%; with KM12 colon it was 2.52% (active).
Consider `Cc1cc2c3c(cccc3c1)C(=O)c1ccccc1-2`, for which the growth in the test with T-47D breast was 92.1%; in the test on BT-549 breast it was 95.3%; in the test with MDA-MB-435 melanoma, 103%; in the test with SW-620 colon, 94.7%; with MCF7 breast it was 82%; with HCT-116 colon, 96.1%. Also, the growth with HCC-2998 colon was 98.2%; with KM12 colon it was 93.3%.
As for `C[C@@H]1COC(Nc2ccc3ncnc(Nc4ccc(OCc5nccs5)c(Cl)c4)c3c2)=N1`, the growth in the test with T-47D breast was -17.5% (active); in the test on BT-549 breast it was 1.81% (active); with MDA-MB-435 melanoma it was 50.1%; in the test with SW-620 colon it was 76.8%; in the test with MCF7 breast it was 45.1%; in the test on HCT-116 colon, 30.1%. For the same molecule, the growth in the test on HCC-2998 colon was 46.9%; in the test on KM12 colon, 18.5%.
Regarding `COc1cc(-c2nc(C(=O)NCC(=O)O)nn2-c2ccc(Cl)cc2)cc(OC)c1OC`, the growth is 99.5% in the test on T-47D breast; 106% in the test with BT-549 breast; 108% in the test with MDA-MB-435 melanoma; 108% in the test on SW-620 colon; 96.3% with MCF7 breast; 103% in the test with HCT-116 colon. Besides, the growth in the test with HCC-2998 colon was 100%; in the test on KM12 colon, 96.3%.
With `CC/C(=C(/c1ccc(Cl)cc1)c1ccc(OCCN2CCCCC2)cc1)c1ccc(Cl)cc1`, the growth in the test with T-47D breast is 43.9%; with BT-549 breast, 85.9%; in the test with MDA-MB-435 melanoma, 86.4%; with SW-620 colon, 65.2%; with MCF7 breast, 26.6%; in the test with HCT-116 colon, 61.3%. In addition, the growth was 89.4% with HCC-2998 colon and 69.2% in the test on KM12 colon.
Consider `CCCCCCCC(=O)SCC/C=C/[C@@H]1CC(=O)NCc2cc(ccn2)C2=N[C@@](C)(CS2)C(=O)N[C@@H](C(C)C)C(=O)O1`, for which the growth was -6.31% (active) with T-47D breast; 36.4% in the test on BT-549 breast; -22.1% (active) in the test with MDA-MB-435 melanoma; -1.73% (active) in the test with SW-620 colon; 14.1% in the test with MCF7 breast; -17.2% (active) in the test on HCT-116 colon. The growth with HCC-2998 colon is -67.8% (active); with KM12 colon, -3.5% (active).
With `COc1cc2c(cc1OCCCN1Cc3ccc(OCCCCC(=O)N4CCC(CCN5CCCC5)CC4)cc3C1)N=C(N)C21CCCC1`, the growth with T-47D breast is 56.2%; in the test with BT-549 breast, 63.4%; in the test with MDA-MB-435 melanoma, 81.5%; in the test with SW-620 colon, 66.4%; in the test on MCF7 breast, 58.5%; in the test with HCT-116 colon it was 68.1%. In addition, the growth in the test with HCC-2998 colon was 101%; with KM12 colon it was 78.5%.

These data come from PubChem BioAssay (NCI).
